Among the test systems are HCT-15 colon; HT29 colon; SNB-75 CNS; SNB-19 CNS; U251 CNS; PC-3 prostate; SK-MEL-5 melanoma; UACC-62 melanoma; LOX IMVI melanoma; SK-MEL-28 melanoma; SK-MEL-2 melanoma; EKVX NSCLC; SN12C renal; UO-31 renal; ACHN renal; CAKI-1 renal; A498 renal; CCRF-CEM leukemia; MOLT-4 leukemia; TK-10 renal.
Assay in all cases: NCI-60 one-dose screen, 48 h (100 = growth as untreated, 0 = no growth, -100 = all killed)
Common to all, as to conditions: 10 µM unless noted

Molecules are shown by their SMILES. Values joined by “and” are separate entries in the source; they are usually repeats but may differ in a detail not shown here. Equal values may be shown once. This is part of a sample that, as a whole, favours compounds with a hit. Of some 83,000 tested, about 20% had one in any assay.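 For each line, cells grew in 96-well plates with the test compound present at a single concentration for 48 hours.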 Active and inactive are the calls of the source. The calls were made as follows: active = growth percent below 10; inactive = the rest.

For `Cc1csc(/N=C(N)/N=C(\N)c2cccs2)n1`, the growth in the test with HCT-15 colon was 100% (inactive); in the test on HT29 colon, 116% (inactive); with SNB-75 CNS, 94.3% (inactive); with SNB-19 CNS, 103% (inactive); in the test with U251 CNS, 97% (inactive); in the test with PC-3 prostate, 92.3% (inactive). Moreover, the growth was 99.5% (inactive) in the test on SK-MEL-5 melanoma; 94.7% (inactive) in the test on UACC-62 melanoma; 104% (inactive) in the test with LOX IMVI melanoma; 117% (inactive) in the test on SK-MEL-28 melanoma; 106% (inactive) with SK-MEL-2 melanoma; 94.2% (inactive) in the test with EKVX NSCLC. Also, the growth in the test with SN12C renal is 110% (inactive); in the test on UO-31 renal, 81.5% (inactive); in the test with ACHN renal it was 107% (inactive); in the test on CAKI-1 renal, 85.1% (inactive); with A498 renal, 120% (inactive); in the test with CCRF-CEM leukemia, 110% (inactive). Besides, the growth with MOLT-4 leukemia is 106% (inactive).

With `CC1=C(C)C(=O)C(Nc2ccc(C)cc2)=C(Br)C1=O`, the growth in the test with HCT-15 colon was 95.9% (inactive); in the test on HT29 colon, 108% (inactive); in the test on SNB-75 CNS it was 89% (inactive); in the test with SNB-19 CNS, 101% (inactive); in the test with U251 CNS it was 104% (inactive); in the test with PC-3 prostate it was 87.8% (inactive). Further, the growth is 94% (inactive) with SK-MEL-5 melanoma; 92.2% (inactive) with UACC-62 melanoma; 29.9% (inactive) with LOX IMVI melanoma; 112% (inactive) in the test with SK-MEL-28 melanoma; 111% (inactive) in the test on SK-MEL-2 melanoma; 79.3% (inactive) with EKVX NSCLC. Besides, the growth with SN12C renal was 98.9% (inactive); in the test on UO-31 renal it was 87.5% (inactive); with ACHN renal, 102% (inactive); with CAKI-1 renal, 106% (inactive); with CCRF-CEM leukemia, 17.9% (inactive); in the test with MOLT-4 leukemia it was -30.6% (active).

Turning to `CN1CCN(Cc2ccc(NC(=O)c3cncc(C#Cc4cnc5ccc(NCCO)nn45)c3)cc2C(F)(F)F)CC1`, the growth in the test with HCT-15 colon is 33.2% (inactive); in the test on HT29 colon, -28% (active); in the test on SNB-75 CNS it was -90.5% (active); in the test with SNB-19 CNS, 0.946% (active); in the test with U251 CNS, -19.6% (active); in the test on PC-3 prostate it was 3.35% (active). Also, the growth in the test on SK-MEL-5 melanoma was -22.2% (active); in the test with UACC-62 melanoma, -32.7% (active); with LOX IMVI melanoma, -87.8% (active); in the test on SK-MEL-28 melanoma, -24.4% (active); in the test on SK-MEL-2 melanoma, -89% (active); in the test with EKVX NSCLC, -0.668% (active). Moreover, the growth with SN12C renal is 1.09% (active); with UO-31 renal, 58.4% (inactive); in the test with ACHN renal, 8.5% (active); in the test with CAKI-1 renal, -3.82% (active); in the test on A498 renal, -94.3% (active); in the test with CCRF-CEM leukemia it was 9.38% (active). Further, the growth with MOLT-4 leukemia is 3.21% (active).

Take `NS(=O)(=O)c1ccc(Nc2nc(N/N=C/C=C/c3ccccc3)nc(Nc3ccccc3)n2)cc1`: the growth is 45% (inactive) in the test with HCT-15 colon; 34.6% (inactive) in the test on HT29 colon; 43% (inactive) with SNB-75 CNS; 48.4% (inactive) in the test with SNB-19 CNS; 51.1% (inactive) with U251 CNS; 47.5% (inactive) in the test with PC-3 prostate. Further, the growth was 40.3% (inactive) with SK-MEL-5 melanoma; 66.4% (inactive) with UACC-62 melanoma; 27.3% (inactive) in the test on LOX IMVI melanoma; 45% (inactive) in the test on SK-MEL-2 melanoma; 71.3% (inactive) in the test on EKVX NSCLC; 48.1% (inactive) with SN12C renal. For the same compound, the growth in the test on UO-31 renal is 39.6% (inactive); with TK-10 renal, 86.8% (inactive); in the test with ACHN renal, 38.5% (inactive); in the test on CAKI-1 renal, 46.1% (inactive); in the test with A498 renal it was 40.2% (inactive); with CCRF-CEM leukemia, 24.8% (inactive). Also, in the test with MOLT-4 leukemia, the growth was 12.3% (inactive).

As for `C/C=C/CC(C)C(O)[C@H](NC(=O)[C@@H]1CCCN1C(=O)[C@](C)(CC)NC(=O)CCCCCCCCC)C(=O)N[C@@](C)(CC)C(=O)N[C@@H](CCC(N)=O)C(=O)N[C@H](CCC(N)=O)C(=O)NC(C)(C)C(=O)NC(C)(C)C(=O)N[C@@H](CCC(N)=O)C(=O)N[C@H](CC(C)C)C(=O)N[C@H](CO)CC(C)C` (stereo partly specified), the growth in the test on HCT-15 colon was 76.9% (inactive) and -9.08% (active); in the test with HT29 colon, 89.8% (inactive) and -25% (active); in the test with SNB-75 CNS, 13.1% (inactive) and -93.4% (active); in the test with SNB-19 CNS it was 65.8% (inactive) and -98.1% (active); in the test with U251 CNS, 61.2% (inactive) and -77.9% (active); with PC-3 prostate it was 69.8% (inactive) and -63.6% (active). For the same compound, the growth with SK-MEL-5 melanoma is 7.02% (active) and -81.2% (active); with UACC-62 melanoma it was 73.8% (inactive) and -86.4% (active); in the test on LOX IMVI melanoma, 40.1% (inactive) and -86.6% (active); in the test with SK-MEL-2 melanoma, 108% (inactive) and -50% (active); in the test on EKVX NSCLC, 55.1% (inactive) and -69.6% (active); in the test on SN12C renal, 28.8% (inactive) and -51.5% (active). For the same compound, the growth with UO-31 renal was 55.2% (inactive) and -79.7% (active); in the test with TK-10 renal, 107% (inactive) and -11.3% (active); with ACHN renal, 76.8% (inactive) and -79.3% (active); with CAKI-1 renal, 42% (inactive) and -69.1% (active); in the test with A498 renal, 12.7% (inactive) and -50.9% (active); in the test with CCRF-CEM leukemia, 60.2% (inactive) and -40% (active). In addition, the growth in the test with MOLT-4 leukemia was 49.5% (inactive) and -8.22% (active).

With `O=C(CSc1nc2ccccc2c(=O)n1CCc1ccccc1)Nc1ccc(S(=O)(=O)Nc2ccc(Cl)nn2)cc1`, the growth with HCT-15 colon is 92.4% (inactive); in the test with HT29 colon, 117% (inactive); with SNB-75 CNS it was 78.7% (inactive); in the test on SNB-19 CNS it was 92.2% (inactive); in the test on U251 CNS it was 92.9% (inactive); in the test with PC-3 prostate, 89.3% (inactive). Also, the growth with SK-MEL-5 melanoma was 98.6% (inactive); in the test on UACC-62 melanoma, 84.6% (inactive); with LOX IMVI melanoma, 96.1% (inactive); with SK-MEL-28 melanoma it was 108% (inactive); in the test with SK-MEL-2 melanoma it was 111% (inactive); in the test on EKVX NSCLC it was 86.9% (inactive). The growth was 94.9% (inactive) in the test with SN12C renal; 65.1% (inactive) in the test with UO-31 renal; 90.6% (inactive) in the test with ACHN renal; 75.1% (inactive) in the test on CAKI-1 renal; 107% (inactive) in the test with A498 renal; 99.2% (inactive) with CCRF-CEM leukemia. Also, the growth in the test with MOLT-4 leukemia was 99.8% (inactive).

Turning to `C[C@H]1OCC2(CCN(c3cnc(C(=O)Nc4cc(F)cc5cccnc45)cn3)CC2)[C@H]1N`, the growth in the test on HCT-15 colon was 14.5% (inactive); in the test on HT29 colon, 30.3% (inactive); in the test with SNB-75 CNS, 62.9% (inactive); in the test on SNB-19 CNS, 73.5% (inactive); in the test on U251 CNS it was 66.3% (inactive); in the test with PC-3 prostate it was 50.8% (inactive). For the same compound, the growth in the test with SK-MEL-5 melanoma was 93.2% (inactive); in the test with UACC-62 melanoma it was 31.7% (inactive); with LOX IMVI melanoma it was 33.2% (inactive); in the test on SK-MEL-28 melanoma it was 61.4% (inactive); in the test with SK-MEL-2 melanoma, 101% (inactive); with EKVX NSCLC it was 77.2% (inactive). For the same compound, the growth with SN12C renal was 46.5% (inactive); in the test on UO-31 renal it was 38.9% (inactive); in the test with ACHN renal, 33.7% (inactive); in the test with CAKI-1 renal, 40.9% (inactive); with A498 renal, 65.2% (inactive); in the test with CCRF-CEM leukemia, 15.6% (inactive). In addition, the growth in the test on MOLT-4 leukemia was 16.8% (inactive).

Regarding `CC1CCN(CC(=O)Nn2c(COc3ccccc3)nc3ccccc3c2=O)CC1`, the growth in the test on HCT-15 colon is 56% (inactive); with HT29 colon it was 73.1% (inactive); in the test with SNB-75 CNS it was 72.6% (inactive); in the test on SNB-19 CNS, 86.4% (inactive); with U251 CNS it was 81.4% (inactive); in the test with PC-3 prostate, 94.3% (inactive). Also, the growth in the test with SK-MEL-5 melanoma is 82.9% (inactive); in the test on UACC-62 melanoma it was 69.3% (inactive); in the test on LOX IMVI melanoma, 85.3% (inactive); with SK-MEL-28 melanoma it was 92.8% (inactive); in the test on SK-MEL-2 melanoma, 87.2% (inactive); in the test on EKVX NSCLC, 86.1% (inactive). Moreover, the growth with SN12C renal is 96.3% (inactive); in the test on UO-31 renal it was 70.7% (inactive); with ACHN renal, 102% (inactive); in the test on CAKI-1 renal, 71.2% (inactive); in the test with A498 renal, 81.8% (inactive); in the test on CCRF-CEM leukemia it was 89.4% (inactive). Besides, the growth with MOLT-4 leukemia was 88.1% (inactive).

(Values after PubChem BioAssay (NCI).)
